In PubChem BioAssay (NCATS) one finds Potency data, which are given here for 36 compounds.

Records with an inconclusive call do not appear. Where a call stands in place of a potency, no number is given. Activity calls are given as the source filed them. Calls come from the whole dose curve; as a rule, active = well fitted inhibition curve with a large enough effect; inconclusive = small, poorly fitted or top-dose-only effect; inactive = flat fitted curve, though single readings scatter.

One test concerns CP211. In words: qHTS profiling for inhibitors of Plasmodium falciparum proliferation (AID 504749). Note: nearly all actives have a fitted effect of over 60% in size. To be noted: P. falciparum in erythrocytes, SYBR Green DNA, 72 h; series mostly up to 28.7 µM. Summed up:
(§1)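 Readout was DNA-dye fluorescence from lysed cultures, ex 485/em 535 nm. Parasitized red cells had grown 72 h with compound; data scaled between 0.29 uM artemisinin and DMSO wells and corrected using vehicle-only plates.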
A general note: In qHTS, concentration-response curves come from the screen itself.
In the case of `[O-][n+]1cccc(CO)c1`, the Potency result is “inactive”.
Still for that read-out and setting: in the case of `Cc1cccc(C)c1NC(=O)CN(CC(=O)O)CC(=O)O` it was “inactive”; in that of `O=C(O)[C@@H]1CSCN1`, “inactive”.
Regarding `COc1cc2[nH]c(=O)[nH]c(=O)c2cc1OC`, the Potency entry was “inactive”.
Consider `N[C@@H](CSCCCO)C(=O)O`, for which the Potency entry was “inactive”.
Turning to `O=c1[nH]c(=O)c2[nH]c(=O)[nH]c2[nH]1`, the Potency entry is “inactive”.
As for `CCCCCCCCCCCCCCCCCCOCC(O)CO` (stereo not drawn), the Potency result is “inactive”.
The same measure, in the same setting: in the case of `O=C(O)c1ccccc1-c1ccc(C(F)(F)F)cc1` it was “inactive”; in that of `C[C@](N)(Cc1ccc(O)cc1)C(=O)O`, “inactive”; in that of `O=C1OC(OC(=O)c2cccnc2Nc2cccc(C(F)(F)F)c2)c2ccccc21` (stereo not drawn), “inactive”.
`Nc1ccc(S(=O)(=O)Nc2ccccc2)cc1`: the Potency result was “inactive”.
Same read-out and setting: in the case of `NC(=O)NNc1ccccc1` it was “inactive”; in that of `CC1(C)[C@@H]2CC[C@@]1(C)C(=O)C2`, “inactive”; in that of `CCC(=O)Nc1ccc(O)cc1`, “inactive”.
On the same count and under the same terms, in the case of `CC1(C)CO[C@@H](CC(=O)O)CN1` it was “inactive”; in that of `CCCCc1ncc(/C=C(\Cc2cccs2)C(=O)O)n1Cc1ccc(C(=O)O)cc1`, “inactive”; in that of `NCCNCCNCCNCCN`, “inactive”.
For `CCN(CC)CCSC(=O)C(c1ccccc1)c1ccccc1`, the Potency result is “inactive”.
Same read-out and setting: to `C=Cc1c(C)c2cc3[nH]c(cc4nc(cc5nc(cc1[nH]2)C(C)=C5CCC(=O)O)C(CCC(=O)O)=C4C)c(C)c3C=C` belongs “inactive”; to `NCC(=O)CCC(=O)O`, “inactive”.
Same read-out and setting: in the case of `COc1cc(C(=O)N2CCOCC2)cc(OC)c1OC` it was “inactive”.
As for `Cc1cccc(Nc2cc(Cl)nc(SCC(=O)O)n2)c1C`, the Potency entry was “inactive”.
Still for that read-out and setting: to `O=C(O)COc1nn(Cc2ccccc2)c2ccccc12` belongs “inactive”.
The same measure, in the same setting: to `CC(=O)NC(Cc1ccccc1)C(=O)O` (stereo not drawn) belongs “inactive”; to `Cc1cc(CC(=O)O)n(C)c1C(=O)c1ccc(Cl)cc1`, “inactive”; to `CCCOC(=O)c1ccccc1`, “inactive”.
Still for that read-out and setting: to `CCCCC(CC)COC(=O)c1ccccc1O` (stereo not drawn) belongs “inactive”; to `Oc1cccc(O)c1`, “inactive”.
`CC(=O)CCC(=O)O`: the Potency entry was “inactive”.
Still for that read-out and setting: to `COc1cc(C)c(Cc2cnc(N)nc2N)cc1OC` belongs “inactive”; to `CCN(CC)CCNC(=O)c1cc(Cl)c(N)cc1OC`, “inactive”.
On the same count and under the same terms, to `CCCn1cnc2c1c(=O)n(CCCCC(C)=O)c(=O)n2C` belongs “inactive”; to `O=C1c2c(O)cccc2Cc2cccc(O)c21`, “inactive”; to `Cc1ncc(COP(=O)(O)O)c(C=O)c1O`, “inactive”.
With `O=c1cc(CO)occ1O`, the Potency entry was “inactive”.
The same measure, in the same setting: in the case of `COc1ccc2c(c1)C(=O)N(CCc1ccc(S(=O)(=O)NC(=O)NC3CCCCC3)cc1)C(=O)C2(C)C` it was “inactive”.

Another test relates to CP215. The description is as above. The settings on record: P. falciparum in erythrocytes, SYBR Green DNA, 72 h; series mostly up to 28.7 µM. The method, boiled down: as §1
`[O-][n+]1cccc(CO)c1`: the Potency entry was “inactive”.
Still for that read-out and setting: in the case of `Cc1cccc(C)c1NC(=O)CN(CC(=O)O)CC(=O)O` it was “inactive”; in that of `O=C(O)[C@@H]1CSCN1`, “inactive”.
Consider `COc1cc2[nH]c(=O)[nH]c(=O)c2cc1OC`, for which the Potency entry is “inactive”.
In the case of `N[C@@H](CSCCCO)C(=O)O`, the Potency result is “inactive”.
As for `O=c1[nH]c(=O)c2[nH]c(=O)[nH]c2[nH]1`, the Potency result was “inactive”.
Still for that read-out and setting: to `CCCCCCCCCCCCCCCCCCOCC(O)CO` (stereo not drawn) belongs “inactive”; to `O=C(O)c1ccccc1-c1ccc(C(F)(F)F)cc1`, “inactive”; to `C[C@](N)(Cc1ccc(O)cc1)C(=O)O`, “inactive”.
As to `O=C1OC(OC(=O)c2cccnc2Nc2cccc(C(F)(F)F)c2)c2ccccc21` (stereo not drawn), the Potency entry was “inactive”.
Same read-out and setting: to `Nc1ccc(S(=O)(=O)Nc2ccccc2)cc1` belongs “inactive”; to `NC(=O)NNc1ccccc1`, “inactive”; to `CC1(C)[C@@H]2CC[C@@]1(C)C(=O)C2`, “inactive”.
`CCC(=O)Nc1ccc(O)cc1`: the Potency result is “inactive”.
Consider `CC1(C)CO[C@@H](CC(=O)O)CN1`, for which the Potency entry was “inactive”.
`CCCCc1ncc(/C=C(\Cc2cccs2)C(=O)O)n1Cc1ccc(C(=O)O)cc1`: the Potency result is “inactive”.
The same measure, in the same setting: in the case of `NCCNCCNCCNCCN` it was “inactive”; in that of `CCN(CC)CCSC(=O)C(c1ccccc1)c1ccccc1`, “inactive”; in that of `C=Cc1c(C)c2cc3[nH]c(cc4nc(cc5nc(cc1[nH]2)C(C)=C5CCC(=O)O)C(CCC(=O)O)=C4C)c(C)c3C=C`, “inactive”.
Turning to `NCC(=O)CCC(=O)O`, the Potency entry is “inactive”.
With `COc1cc(C(=O)N2CCOCC2)cc(OC)c1OC`, the Potency entry was “inactive”.
Regarding `Cc1cccc(Nc2cc(Cl)nc(SCC(=O)O)n2)c1C`, the Potency entry was “inactive”.
For `O=C(O)COc1nn(Cc2ccccc2)c2ccccc12`, the Potency entry was “inactive”.
Still for that read-out and setting: to `CC(=O)NC(Cc1ccccc1)C(=O)O` (stereo not drawn) belongs “inactive”; to `Cc1cc(CC(=O)O)n(C)c1C(=O)c1ccc(Cl)cc1`, “inactive”.
Turning to `CCCOC(=O)c1ccccc1`, the Potency entry is “inactive”.
Consider `CCCCC(CC)COC(=O)c1ccccc1O` (stereo not drawn), for which the Potency result was “inactive”.
Still for that read-out and setting: in the case of `Oc1cccc(O)c1` it was “inactive”; in that of `CC(=O)CCC(=O)O`, “inactive”; in that of `COc1cc(C)c(Cc2cnc(N)nc2N)cc1OC`, “inactive”.
In the case of `CCN(CC)CCNC(=O)c1cc(Cl)c(N)cc1OC`, the Potency entry was “inactive”.
Still for that read-out and setting: in the case of `CCCn1cnc2c1c(=O)n(CCCCC(C)=O)c(=O)n2C` it was “inactive”; in that of `O=C1c2c(O)cccc2Cc2cccc(O)c21`, “inactive”.
In the case of `Cc1ncc(COP(=O)(O)O)c(C=O)c1O`, the Potency entry is “inactive”.
Consider `O=c1cc(CO)occ1O`, for which the Potency entry was “inactive”.
On the same count and under the same terms, to `COc1ccc2c(c1)C(=O)N(CCc1ccc(S(=O)(=O)NC(=O)NC3CCCCC3)cc1)C(=O)C2(C)C` belongs “inactive”.

In the next test the test system is CP217. Described as above. To be noted: P. falciparum in erythrocytes, SYBR Green DNA, 72 h; series mostly up to 28.7 µM. The method, boiled down: as §1
For `[O-][n+]1cccc(CO)c1`, the Potency entry was “inactive”.
Take `Cc1cccc(C)c1NC(=O)CN(CC(=O)O)CC(=O)O`: the Potency result was “inactive”.
Same read-out and setting: in the case of `O=C(O)[C@@H]1CSCN1` it was “inactive”.
The same measure, in the same setting: to `COc1cc2[nH]c(=O)[nH]c(=O)c2cc1OC` belongs “inactive”; to `N[C@@H](CSCCCO)C(=O)O`, “inactive”; to `O=c1[nH]c(=O)c2[nH]c(=O)[nH]c2[nH]1`, “inactive”.
On the same count and under the same terms, to `CCCCCCCCCCCCCCCCCCOCC(O)CO` (stereo not drawn) belongs “inactive”.
For `O=C(O)c1ccccc1-c1ccc(C(F)(F)F)cc1`, the Potency result is “inactive”.
Same read-out and setting: to `C[C@](N)(Cc1ccc(O)cc1)C(=O)O` belongs “inactive”; to `O=C1OC(OC(=O)c2cccnc2Nc2cccc(C(F)(F)F)c2)c2ccccc21` (stereo not drawn), “inactive”; to `Nc1ccc(S(=O)(=O)Nc2ccccc2)cc1`, “inactive”.
In the case of `NC(=O)NNc1ccccc1`, the Potency entry is “inactive”.
The same measure, in the same setting: to `CC1(C)[C@@H]2CC[C@@]1(C)C(=O)C2` belongs “inactive”.
`CCC(=O)Nc1ccc(O)cc1`: the Potency result is “inactive”.
On the same count and under the same terms, in the case of `CC1(C)CO[C@@H](CC(=O)O)CN1` it was “inactive”; in that of `CCCCc1ncc(/C=C(\Cc2cccs2)C(=O)O)n1Cc1ccc(C(=O)O)cc1`, “inactive”; in that of `NCCNCCNCCNCCN`, “inactive”.
On the same count and under the same terms, to `CCN(CC)CCSC(=O)C(c1ccccc1)c1ccccc1` belongs “inactive”; to `C=Cc1c(C)c2cc3[nH]c(cc4nc(cc5nc(cc1[nH]2)C(C)=C5CCC(=O)O)C(CCC(=O)O)=C4C)c(C)c3C=C`, “inactive”; to `NCC(=O)CCC(=O)O`, “inactive”.
Same read-out and setting: in the case of `COc1cc(C(=O)N2CCOCC2)cc(OC)c1OC` it was “inactive”; in that of `Cc1cccc(Nc2cc(Cl)nc(SCC(=O)O)n2)c1C`, “inactive”; in that of `O=C(O)COc1nn(Cc2ccccc2)c2ccccc12`, “inactive”.
For the compound `CC(=O)NC(Cc1ccccc1)C(=O)O` (stereo not drawn), the Potency entry was “inactive”.
The same measure, in the same setting: in the case of `Cc1cc(CC(=O)O)n(C)c1C(=O)c1ccc(Cl)cc1` it was “inactive”; in that of `CCCOC(=O)c1ccccc1`, “inactive”.
Regarding `CCCCC(CC)COC(=O)c1ccccc1O` (stereo not drawn), the Potency entry is “inactive”.
The same measure, in the same setting: in the case of `Oc1cccc(O)c1` it was “inactive”; in that of `CC(=O)CCC(=O)O`, “inactive”; in that of `COc1cc(C)c(Cc2cnc(N)nc2N)cc1OC`, “inactive”.
On the same count and under the same terms, in the case of `CCN(CC)CCNC(=O)c1cc(Cl)c(N)cc1OC` it was “inactive”; in that of `CCCn1cnc2c1c(=O)n(CCCCC(C)=O)c(=O)n2C`, “inactive”.
As to `O=C1c2c(O)cccc2Cc2cccc(O)c21`, the Potency entry was “inactive”.
In the case of `Cc1ncc(COP(=O)(O)O)c(C=O)c1O`, the Potency result was “inactive”.
With `O=c1cc(CO)occ1O`, the Potency result was “inactive”.
Same read-out and setting: to `COc1ccc2c(c1)C(=O)N(CCc1ccc(S(=O)(=O)NC(=O)NC3CCCCC3)cc1)C(=O)C2(C)C` belongs “inactive”.
